Data on 13 compounds can be found in PubChem BioAssay (EPA / NIEHS).

Experiment [1] can be described thus: CCTE_Shafer_MEA_acute_burst_percentage_mean: CCTE's Neural Acute Assay for Percentage of Spikes in a Burst, Shafer Lab (AID 2284017).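 On AC50: curve fitted for loss of signal so potency reflects decreased burst percentage.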 The essentials: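 Primary rat cortical neurons on 48-well MEA plates, treated on DIV 13 or 15 at 0.03-40 uM. Spikes detected at 8x rms noise at 37C; percent change from 40-min baseline to 40-min post-dose recording, fitted versus DMSO.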

Experiment [2] is described as follows: CCTE_Shafer_MEA_acute_burst_percentage_std: CCTE's Neural Acute Assay for Standard Deviation of Burst Percentage, Shafer Lab (AID 2284018).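 Further: fitted in the negative direction so actives lower burst percentage SD.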 The gist of the method: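 Primary rat cortical neurons on 16-electrode MEA wells were recorded 40 min at baseline (DIV 13 or 15), then 40 min after compound (0.03-40 uM), at 37 C. Well value is SD across electrodes of spikes-in-bursts/total spikes; endpoint is percent change, DMSO-referenced.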

Experiment [3] in a line: CCTE_Shafer_MEA_acute_per_network_burst_spike_number_mean: CCTE's Neural Acute Assay for Average Number of Spikes in a Network Burst, Shafer Lab (AID 2284019). The essentials:
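Primary rat cortical neurons on 16-electrode MEA wells, DIV 13 or 15, 37 C; 40-min baseline then 40-min recording with compound (0.03-40 uM). Spikes per network burst (total spikes/number of bursts) expressed as percent change from baseline, DMSO reference.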

The nature of experiment [4]: CCTE_Shafer_MEA_acute_per_network_burst_electrodes_number_mean: CCTE's Neural Acute Assay for Mean Number of Electrodes in a Network Burst, Shafer Lab (AID 2284021).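 Further: curves fitted for decreases only so hits reduce electrodes per burst.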 The essentials: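 Primary rat cortical networks, mwMEA, 37 C. 20 min stabilization, 40 min baseline, compound 0.03-40 uM, 40 min re-record. Wells need >=10 active electrodes; percent change per well, negative fitting direction.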

Experiment [5] is described as follows: CCTE_Shafer_MEA_acute_cross_correlation_area: CCTE's Neural Acute Assay for Area of Cross Correlation, Shafer Lab (AID 2284024).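 Further: area under pooled inter-electrode spike cross-correlation near zero lag as percent change from own baseline; curves fitted for loss of cross-correlation area so actives lower synchrony.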 The essentials: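 Plates equilibrated 20 min at 37 C, then 40 min baseline was recorded, compound was added (0.03-40 uM), and a further 40 min was recorded. Wells needed ≥10 active electrodes (≥5 spikes/min) on exposure day.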
The nature of experiment [6]: CCTE_Shafer_MEA_acute_cross_correlation_HWHM: CCTE's Neural Acute Assay for Cross Correlation at Half Width at Half Maximum, Shafer Lab (AID 2284026).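 Further: percent change per well from pre-dose baseline in spike cross-correlogram half width; hits are a decrease in cross-correlogram half width relative to DMSO.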 The essentials: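 Rat cortical neuron cultures on microelectrode arrays were equilibrated 20 min at 37 C, recorded 40 min at baseline, then 40 min after compound addition (0.03-40 uM, ≥3 wells). Spikes were detected at 8x rms noise after 300-5000 Hz band-pass filtering.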

Experiment [7] can be described thus: CCTE_Shafer_MEA_acute_synchrony_index: CCTE's Neural Acute Assay for Synchrony, Shafer Lab (AID 2284027).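 Further: network synchrony index of spontaneous spiking in primary rat cortical neurons on MEAs; fitted for loss of signal so actives lower synchrony relative to DMSO.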 The gist of the method: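 Primary rat cortical neurons on 16-electrode MEA wells were recorded 40 min at baseline (DIV 13 or 15) and 40 min after compound (0.03-40 uM) at 37 C. Synchrony index (0-1) expressed as percent change from baseline, versus DMSO.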

Experiment [8] concerns the target Estrogen receptor (Homo sapiens) (UniProt P03372). Description: CCTE_Deisenroth_AIME_384WELL_LUC_Active: CCTE's 384-well Estrogen Receptor Transactivation Assay with AIME metabolic competence (ERTA luciferase; metabolism positive), Deisenroth Lab (AID 2284030; active means hit-call score of the fitted dose curve at least 0.9, where 1 is the maximum). The gist of the method:
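AIME metabolism-positive mode: chemicals 0.002 - 200 uM, 2 h with alginate-bound PB/BNF-induced rat S9 → medium to VM7Luc4E2 ERTA, 24 h → luciferase. Positive fit vs 17beta-estradiol; n=4 typical.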

A short description of experiment [9]: CCTE_Shafer_MEA_dev_firing_rate_mean: CCTE's Neural Network Formation Assay for Mean Firing Rate, Shafer Lab (AID 2284031). The essentials:
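Primary rat cortical neurons on 48-well, 16-electrode MEAs (PEI-coated, laminin at plating), exposed from day 0 with compound renewed at DIV 5 and 9. Spikes recorded DIV 5, 7, 9, 12; well-mean firing rate collapsed to trapezoidal AUC, loss-of-signal vs DMSO.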

Experiment [10] in a line: CCTE_Shafer_MEA_dev_per_burst_spike_percent: CCTE's Neural Network Formation Assay for Percent of Spikes in a Burst, Shafer Lab (AID 2284032).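 On AC50: fitted as a decrease in burst spike percentage below DMSO baseline.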 The gist of the method: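 Rat primary cortical neurons on 16-electrode MEA wells, dosed from plating day 0 for 12 days with renewal on DIV 5 and 9; spikes-in-bursts percentage averaged over bursting electrodes, collapsed as AUC across days 5, 7, 9, 12; loss direction versus DMSO.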

The nature of experiment [11]: CCTE_Deisenroth_AIME_384WELL_CTox_Active: Cytotoxicity Assessment (CTOX) in CCTE's 384-well Estrogen Receptor Transactivation Assay with AIME metabolic competence (metabolism positive), Deisenroth Lab (AID 2284037; active means hit-call score of the fitted dose curve at least 0.9, where 1 is the maximum;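 further: chemicals first conditioned 2 h by alginate-bound induced rat liver S9 before cells; activity means signal loss indicating cell death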). The gist of the method:
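VM7Luc4E2 breast cells received medium pre-incubated 2 h with chemical over alginate microspheres holding induced male Sprague Dawley rat liver S9; viability read 24 h later by protease-substrate fluorescence. Loss of signal, bidirectional fit, 0.002–200 uM.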

The target of experiment [12] is Estrogen receptor (Homo sapiens) (UniProt P03372). The experiment in a line: CCTE_Deisenroth_AIME_384WELL_LUC_Inactive: CCTE's 384-well Estrogen Receptor Transactivation Assay without AIME metabolic competence (ERTA luciferase; metabolism negative), Deisenroth Lab (AID 2284038; active means hit-call score of the fitted dose curve at least 0.9, where 1 is the maximum;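 further: hits raise estrogen receptor luciferase signal so potencies reflect agonists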). The gist of the method: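 Chemicals (10-point series, 0.002 - 200 uM) were incubated 2 hours with alginate-water microsphere lids lacking S9, then the conditioned medium was transferred to VM7Luc4E2 breast cells for 24 hour. Luciferase induction was read by bioluminescence, fitted upward relative to 17beta-estradiol.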
Chain of Estrogen receptor (Homo sapiens) (P03372 whole entry, looked up): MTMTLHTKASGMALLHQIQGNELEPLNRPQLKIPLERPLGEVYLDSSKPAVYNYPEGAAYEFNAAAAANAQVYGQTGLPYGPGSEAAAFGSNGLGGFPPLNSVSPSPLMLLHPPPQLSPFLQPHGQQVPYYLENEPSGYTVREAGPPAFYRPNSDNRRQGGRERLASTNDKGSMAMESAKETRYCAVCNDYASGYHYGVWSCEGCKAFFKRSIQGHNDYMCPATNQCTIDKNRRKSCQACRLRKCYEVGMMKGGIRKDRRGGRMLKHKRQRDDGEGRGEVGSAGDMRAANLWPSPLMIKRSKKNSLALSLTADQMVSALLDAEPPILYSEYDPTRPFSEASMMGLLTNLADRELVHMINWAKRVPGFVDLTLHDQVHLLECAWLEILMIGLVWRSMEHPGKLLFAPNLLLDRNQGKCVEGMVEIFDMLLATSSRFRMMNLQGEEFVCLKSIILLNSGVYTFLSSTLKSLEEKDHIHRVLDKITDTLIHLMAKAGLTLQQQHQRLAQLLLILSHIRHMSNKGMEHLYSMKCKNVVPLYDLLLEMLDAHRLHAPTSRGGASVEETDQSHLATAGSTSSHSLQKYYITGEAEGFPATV

The nature of experiment [13]: CCTE_Deisenroth_AIME_384WELL_CTox_Inactive: Cytotoxicity Assessment (CTOX) in CCTE's 384-well Estrogen Receptor Transactivation Assay without AIME metabolic competence (metabolism negative), Deisenroth Lab (AID 2284039; active means hit-call score of the fitted dose curve at least 0.9, where 1 is the maximum;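 further: cell viability via live-cell protease substrate cleaved to fluorescent probe; cells exposed 24 h to medium preincubated 2 h with alginate-water beads without S9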). The gist of the method:
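VM7Luc4E2 cells, metabolism-negative arm: test chemicals (0.002–200 uM, 10 points) pre-incubated 2 h with alginate-water microspheres, then medium transferred to cells for 24 h. Viability read as protease-substrate cleavage to fluorescent probe; loss-of-signal, bidirectional fitting.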

Experiment [14] in a line: CCTE_Shafer_MEA_dev_active_electrodes_number: CCTE's Neural Network Formation Assay for Number of Active Electrodes, Shafer Lab (AID 2284040; active means hit-call score of the fitted dose curve at least 0.9, where 1 is the maximum;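 on AC50: potency for loss of active electrodes versus DMSO so lower counts are hits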). The essentials:
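Rat cortical primary cultures, 1.5 x 10^5 cells/well, PEI-coated MEA, laminin drop. Continuous exposure DIV 0–12; full media/compound change DIV 5, 9. Readout: electrodes with mean firing ≥5 spikes/min; AUC across days; loss vs DMSO.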

For experiment [15], the target named is Estrogen receptor (Homo sapiens) (UniProt P03372). Description: CCTE_Deisenroth_AIME_384WELL_LUC_Shift: CCTE's 384-well Estrogen Receptor Transactivation Assay with AIME metabolic competence data shift (ERTA luciferase; difference in metabolism positive and negative), Deisenroth Lab (AID 2284041).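 Further: shift is response with S9 minus without S9 so positive means metabolism raised ER signal.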 The essentials: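 Here, parent compounds undergo 2 h phase I metabolism by PB/BNF-induced rat S9 before 24 h transactivation in VM7Luc4E2 cells; the curve models S9-positive minus S9-negative response over a 10-point series.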

A short description of experiment [16]: CCTE_Shafer_MEA_dev_burst_rate: CCTE's Neural Network Formation Assay for Burst Rate, Shafer Lab (AID 2284042). The gist of the method: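 Primary rat cortical neurons on PEI-coated 48-well MEA plates (laminin added with cells at plating) (16 electrodes/well), exposed from plating to day 12, dosing renewed at DIV 5 and 9. Burst rate averaged over active electrodes, recorded DIV 5, 7, 9, 12, summarized as AUC; loss versus DMSO.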

Records with an inconclusive call do not appear. More than one record can exist for a structure, and the calls need not agree. Activity calls are given as the source filed them. How the source made its calls, unless noted: active means hit-call score of the fitted dose curve at least 0.9, where 1 is the maximum; inactive means score below 0.9.

With `CCCc1cc(=O)[nH]c(=S)[nH]1`, the compound was classed as inactive in experiment [1], in experiment [2], in experiment [3], in [4], in experiment [5] and in [6]. Also, the call in experiment [7], in experiment [8], in experiment [9], in experiment [10], in [11] and in [12] was inactive. For the same compound, the result in experiment [13], in [14], in experiment [15] and in experiment [16] was inactive. Besides, the AC50 in experiment [10] and in experiment [14] was 22.9 µM (active) in each case.

Turning to `COc1ccc(S(=O)(=O)N2C(=O)[C@@](c3ccccc3OC)(N3C[C@H](O)C[C@H]3C(=O)N(C)C)c3cc(Cl)ccc32)c(OC)c1`, the compound was called inactive in [1], in experiment [2], in [3], in experiment [4], in experiment [5] and in [6]. In addition, in [7], the call was inactive.

For `CCCCCCCCCCO`, the AC50 in [1] was 10.3 µM (active); in experiment [6], 20 µM (active); in experiment [7] it was 20 µM (active). Further, the compound was called inactive in experiment [2], in experiment [3], in experiment [4], in experiment [5], in experiment [8] and in experiment [11]. Further, the result in experiment [12] and in [15] was inactive.

Regarding `c1cc(-c2ccncc2)ccn1`, the result in experiment [1], in experiment [2], in experiment [3], in experiment [4], in experiment [5] and in [6] was inactive. In addition, in experiment [7], the compound was classed as inactive.

Take `CCOC(=O)C(C)(C)Oc1ccc(Cl)cc1`: the call in experiment [1], in experiment [2], in [3], in experiment [4], in experiment [5] and in experiment [6] was inactive. Moreover, the result in experiment [7] was inactive.

With `C=CCOC(=O)c1ccccc1C(=O)OCC=C`, the concentration at half-maximal activity (AC50) in experiment [1] and in experiment [2] was 20 µM (active) each time. In addition, the compound was called inactive in [3], in experiment [4], in [5], in experiment [6] and in experiment [7].

As for `NCC1(Cc2noc(=O)[nH]2)CCCCC1`, the result in experiment [1], in experiment [2], in [3], in experiment [4], in experiment [5] and in experiment [6] was inactive. Further, the call in experiment [7] was inactive.

As for `CCCCCCCCCCCCCCCCCC(=O)O`, the compound was called inactive in [1], in experiment [2], in experiment [3], in [5], in experiment [6] and in experiment [7]. In addition, the call in [8], in experiment [11], in experiment [12], in experiment [13] and in experiment [15] was inactive.

Consider `CCNc1cccc(C)c1`, for which the compound was called inactive in experiment [8], in experiment [12], in experiment [13] and in [15].

Turning to `CCCCOC(=O)CCCCCCCCC(=O)OCCCC`, the result in [8], in experiment [11], in experiment [12], in experiment [13] and in experiment [15] was inactive.

`COc1cc(C=O)ccc1O`: the result in experiment [8], in experiment [11], in [12] and in [15] was inactive.

With `CC1=C(/C=C/C(C)=C/C=C/C(C)=C/CO)C(C)(C)CCC1`, the result in experiment [8], in [12], in experiment [13] and in experiment [15] was inactive.

Consider `OC[C@@H](O)[C@@H](O)[C@H](O)[C@H](O)CO`, for which the call in experiment [9], in experiment [10], in experiment [14] and in [16] was inactive.
